Inconclusive results are not listed. The source made the active and inactive calls. Calls come from the whole dose curve; as a rule, active = well fitted curve in the direction sought with a large enough effect; inconclusive = small, poorly fitted or top-dose-only effect, or another doubt; inactive = no such curve, though single readings can be large; an effect the other way counts as inactive or inconclusive.
How the values were obtained:
[1] = Quantitative High-Throughput drug screen in 47 multiple myeloma cell lines against the NCATS MIPE library collection: JIM3_ECACC cell viability assay (AID 1918963; note: nearly all actives have a fitted effect of over 35% in size)
Method in brief: (§1)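 Myeloma cell lines, 500 cells per well, exposed to MIPE 4.0 library compounds for 48 h at 37C, 5% CO2. Viability from ATP by CellTiter-Glo luminescence; normalised to DMSO (100%) and media-only (0%) wells.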

[2] = Quantitative High-Throughput drug screen in 47 multiple myeloma cell lines against the NCATS MIPE library collection: JIM1_ECACC cell viability assay (AID 1918964)
Method in brief: (§2)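 Approved and investigational drugs from MIPE 4.0 were added by pin tool to 500 cells per well. After 48 hours at 37C, ATP-based CellTiter-Glo luminescence indicated remaining viability.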

[3] = Quantitative High-Throughput drug screen in 47 multiple myeloma cell lines against the NCATS MIPE library collection: INA6_PLB cell viability assay (AID 1918965; note: nearly all actives have a fitted effect of over 55% in size)
Method in brief: as §1

[4] = Quantitative High-Throughput drug screen in 47 multiple myeloma cell lines against the NCATS MIPE library collection: JJN3_DSMZ cell viability assay (AID 1918966; note: nearly all actives have a fitted effect of over 50% in size)
Method in brief: as §2

[5] = Quantitative High-Throughput drug screen in 47 multiple myeloma cell lines against the NCATS MIPE library collection: H1112_PLB cell viability assay (AID 1918967; note: nearly all actives have a fitted effect of over 30% in size)
Method in brief: as §2

[6] = Quantitative High-Throughput drug screen in 47 multiple myeloma cell lines against the NCATS MIPE library collection: Karpas25_ECACC cell viability assay (AID 1918968; note: nearly all actives have a fitted effect of over 35% in size)
Method in brief: as §2

[7] = Quantitative High-Throughput drug screen in 47 multiple myeloma cell lines against the NCATS MIPE library collection: MOLP8_DSMZ cell viability assay (AID 1918977); note: nearly all actives have a fitted effect of over 45% in size
Method in brief: (§3)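 500 cells/well per myeloma line exposed to pinned MIPE 4.0 compounds for 48 h at 37 °C, 5% CO2. Viability read as ATP by CellTiter-Glo luminescence, normalised to DMSO-only (100%) and media-only (0%) wells.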

[8] = Quantitative High-Throughput drug screen in 47 multiple myeloma cell lines against the NCATS MIPE library collection: NCIH929_DSMZ cell viability assay (AID 1918978); note: nearly all actives have a fitted effect of over 35% in size
Method in brief: as §3

[9] = Quantitative High-Throughput drug screen in 47 multiple myeloma cell lines against the NCATS MIPE library collection: OCIMY1_PLB cell viability assay (AID 1918979); note: nearly all actives have a fitted effect of over 35% in size
Method in brief: as §3

[10] = Quantitative High-Throughput drug screen in 47 multiple myeloma cell lines against the NCATS MIPE library collection: MM1S_ATCC cell viability assay (AID 1918980); note: nearly all actives have a fitted effect of over 45% in size
Method in brief: as §3

[11] = Quantitative High-Throughput drug screen in 47 multiple myeloma cell lines against the NCATS MIPE library collection: MM1R_ATCC cell viability assay (AID 1918981); note: nearly all actives have a fitted effect of over 35% in size
Method in brief: as §3

[12] = Quantitative High-Throughput drug screen in 47 multiple myeloma cell lines against the NCATS MIPE library collection: LP1_DSMZ cell viability assay (AID 1918982); note: nearly all actives have a fitted effect of over 35% in size
Method in brief: as §3

[13] = Quantitative High-Throughput drug screen in 47 multiple myeloma cell lines against the NCATS MIPE library collection: KMS26_JCRB cell viability assay (AID 1918975); note: nearly all actives have a fitted effect of over 45% in size
Method in brief: (§4)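 CellTiter-Glo luminescence (ATP) after 48 h compound exposure, 37C/5% CO2; 500 cells/well; MIPE 4.0 approved/investigational drugs pinned in; DMSO = 100%, media only = 0% viability.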

[14] = Quantitative High-Throughput drug screen in 47 multiple myeloma cell lines against the NCATS MIPE library collection: KMS27_JCRB cell viability assay (AID 1918970); note: nearly all actives have a fitted effect of over 30% in size
Method in brief: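 Luminescent ATP read-out (CellTiter-Glo, 5 min at room temperature) after 48 h compound exposure of 500 KMS27_JCRB cells per well; DMSO wells define full viability and media-only wells zero.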

[15] = Quantitative High-Throughput drug screen in 47 multiple myeloma cell lines against the NCATS MIPE library collection: KMS12PE_JCRB cell viability assay (AID 1918972); note: nearly all actives have a fitted effect of over 30% in size
Method in brief: as §1

[16] = Quantitative High-Throughput drug screen in 47 multiple myeloma cell lines against the NCATS MIPE library collection: KMS20_JCRB cell viability assay (AID 1918973); note: nearly all actives have a fitted effect of over 45% in size
Method in brief: as §2

[17] = Quantitative High-Throughput drug screen in 47 multiple myeloma cell lines against the NCATS MIPE library collection: KMS21BM_JCRB cell viability assay (AID 1918974); conditions: ATP luminescence, 48 h; viability: at 45.8 µM (top of the series) unless noted
Method in brief: as §2

[18] = Quantitative High-Throughput drug screen in 47 multiple myeloma cell lines against the NCATS MIPE library collection: KMS12BM_JCRB cell viability assay (AID 1918971); note: nearly all actives have a fitted effect of over 35% in size
Method in brief: as §4

[19] = Quantitative High-Throughput drug screen in 47 multiple myeloma cell lines against the NCATS MIPE library collection: MMM1_PLB cell viability assay (AID 1918976); note: nearly all actives have a fitted effect of over 35% in size
Method in brief: as §3

[20] = Quantitative High-Throughput drug screen in 47 multiple myeloma cell lines against the NCATS MIPE library collection: KHM11_PLB cell viability assay (AID 1918962); note: nearly all actives have a fitted effect of over 35% in size
Method in brief: as §1
Potency is the fitted concentration of half-maximal effect.

| SMILES | Potency [1] | Potency [2] | Potency [3] | Potency [4] | Potency [5] | Potency [6] | Potency [7] | Potency [8] | Potency [9] | Potency [10] | Potency [11] | Potency [12] | Potency [13] | Potency [14] | Potency [15] | Potency [16] | Potency [17] | Potency [18] | Potency [19] | Potency [20] |
| --- | --- | --- | --- | --- | --- | --- | --- | --- | --- | --- | --- | --- | --- | --- | --- | --- | --- | --- | --- | --- |
| CC1COC2(CCN(c3nc(=O)c4cc(C(F)(F)F)cc([N+](=O)[O-])c4s3)CC2)O1 (stereo not drawn) | inactive | inactive | inactive | inactive | inactive | inactive | inactive | inactive | inactive | inactive | inactive | inactive | – | – | – | – | – | – | – | – |
| CC(C)(C)NC(=O)[C@H]1CN(Cc2cccnc2)CCN1C[C@@H](O)C[C@@H](Cc1ccccc1)C(=O)N[C@H]1c2ccccc2C[C@H]1O | 5.26 µM (active) | inactive | 20.9 µM (active) | – | – | 4.18 µM (active) | – | – | – | – | 26.4 µM (active) | – | 20.9 µM (active) | – | – | – | – | – | – | – |
| COc1cc(C(C)C)c2c(c1)S(=O)(=O)N(COc1cc(=O)n3cccc(OCCN4CCCCC4)c3n1)C2=O | 18.7 µM (active) | 18700 nM (active) | 13.2 µM (active) | 5.26 µM (active) | 14.8 µM (active) | 13.2 µM (active) | – | 20.9 µM (active) | inactive | 11.8 µM (active) | – | – | – | 18.7 µM (active) | 23.5 µM (active) | 18.7 µM (active) | 18700 nM (active) | – | – | – |
| COc1cc(-c2nn(C3CCC(N4CCN(C(C)=O)CC4)CC3)c3ncnc(N)c23)ccc1NC(=O)c1cc2ccccc2n1C (stereo not drawn) | 2.35 µM (active) | 235 nM (active) | – | 7.43 µM (active) | 0.0833 µM (active) | – | 10.5 µM (active) | – | 7.43 µM (active) | 5.9 µM (active) | 5.9 µM (active) | – | 14.8 µM (active) | – | – | – | – | 10.5 µM (active) | 16.6 µM (active) | – |
| O=C(C=Cc1c(C(=O)O)[nH]c2cc(Cl)cc(Cl)c12)Nc1ccccc1 | inactive | inactive | – | inactive | inactive | – | – | inactive | inactive | inactive | – | inactive | inactive | inactive | inactive | inactive | – | inactive | – | – |
| Cc1cc(Nc2cc(CN3CCOCC3)c3nc(C)c(Cc4ccc(Cl)cc4F)n3n2)n[nH]1 | 4.69 µM (active) | 418 nM (active) | 2.35 µM (active) | 18.7 µM (active) | 23.5 µM (active) | 20.9 µM (active) | 20.9 µM (active) | 26.4 µM (active) | – | 20.9 µM (active) | 18.7 µM (active) | – | – | – | – | 5.26 µM (active) | – | 5.26 µM (active) | 14.8 µM (active) | – |
| CC(C)CC(=O)Nc1n[nH]c2c1CN(C(=O)C1CCN(C)CC1)C2(C)C | – | – | – | 2.09 µM (active) | – | 1.87 µM (active) | 0.418 µM (active) | 0.743 µM (active) | 16.6 µM (active) | 0.0662 µM (active) | 0.662 µM (active) | 1.87 µM (active) | 3.32 µM (active) | 1.18 µM (active) | 2.35 µM (active) | 1.05 µM (active) | 29.6 nM (active) | 1.66 µM (active) | 4.69 µM (active) | 1.18 µM (active) |
| Cc1cccc(C=NNc2cc(N3CCOCC3)nc(OCCc3ccccn3)n2)c1 | 2.35 µM (active) | 935 nM (active) | 14.8 µM (active) | – | – | 13.2 µM (active) | – | 14.8 µM (active) | – | 16.6 µM (active) | 6.62 µM (active) | 11.8 µM (active) | 0.118 µM (active) | – | 0.332 µM (active) | 6.62 µM (active) | – | 14.8 µM (active) | 16.6 µM (active) | – |
| C=C1C(=CC=C2CCCC3(C)[C@@H]([C@H](C)C=CC=CC(O)(CC)CC)CC[C@@H]23)C[C@@H](O)C[C@@H]1O (stereo partly drawn) | – | 16600 nM (active) | – | 18.7 µM (active) | 23.5 µM (active) | – | – | – | – | 10.5 µM (active) | 14.8 µM (active) | – | 23.5 µM (active) | 29.6 µM (active) | 14.8 µM (active) | – | – | 20.9 µM (active) | 20.9 µM (active) | – |
| Cc1cc(Nc2cc(N3CCN(C)CC3)nc(C=Cc3ccccc3)n2)n[nH]1 | – | 4810 nM (active) | 3.4 µM (active) | 30.3 µM (active) | 38.2 µM (active) | – | 9.59 µM (active) | 6.79 µM (active) | 5.4 µM (active) | 17.1 µM (active) | 13.6 µM (active) | 34 µM (active) | 21.5 µM (active) | 15.2 µM (active) | – | 4.29 µM (active) | – | 48.1 µM (active) | 30.3 µM (active) | – |
| O=c1c2ccccc2nc2n1CCc1c-2[nH]c2ccccc12 | – | inactive | – | – | – | inactive | inactive | – | inactive | – | inactive | inactive | – | – | inactive | – | – | inactive | – | – |
| CC(C)(O)c1cc2nc(-c3cnc(N)nc3)nc(N3CCOCC3)c2s1 | – | 10.5 nM (active) | 0.743 µM (active) | 0.059 µM (active) | – | 0.0296 µM (active) | 0.0296 µM (active) | 0.0148 µM (active) | 0.0296 µM (active) | 0.0662 µM (active) | 0.0662 µM (active) | 0.0132 µM (active) | 0.132 µM (active) | – | 1.48 µM (active) | 0.148 µM (active) | 590 nM (active) | – | 0.0469 µM (active) | – |
| COc1ccc(-n2nc(C(N)=O)c3c2C(=O)N(c2ccc(N4CCCCC4=O)cc2)CC3)cc1 | inactive | – | – | – | inactive | inactive | – | inactive | inactive | – | – | – | – | inactive | inactive | – | – | inactive | – | – |
